Molecules are shown by their SMILES. Among all 2,300 compounds or so, about 1,400 (61%) were called active. Not shown: some 29% with an inconclusive outcome. The call rests on the fitted dose curve; in most records, active means well fitted inhibition curve with a large enough effect; inconclusive means small, poorly fitted or top-dose-only effect, or effect the other way; inactive means no such curve, though single readings can be large or run the other way. So high a share suggests a set chosen from earlier hits. The list shows a part of the results.
Potency means the concentration at half of the fitted maximal effect.

This assay in a line: Confirmation screen for delayed death inhibitors of the malarial parasite plastid, 96 hour incubation. Further: nearly all actives have a fitted effect of over 60% in size. The conditions noted are these: P. falciparum luciferase growth in erythrocytes; series mostly up to 28.7 µM. An outline of the steps:
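Erythrocytes infected with luciferase-expressing P. falciparum (2% hematocrit, 0.1% parasitemia final) in RPMI 1640 with 0.5% Albumax, exposed to compounds 96 h at 37 C, 5% CO2. Growth inhibition read as decreased luciferase luminescence.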
On to `CCOC(=O)C1=C(C)N=c2s/c(=C\c3ccc(OCC(=O)O)cc3)c(=O)n2C1c1ccc(OC(C)C)cc1` (centres undefined), for which the Potency was 2.51 µM (active).

For the molecule `COC(=O)Cc1ccc(NC(=O)C(c2ccccc2)c2ccccc2)cc1`, the Potency is 10 µM (active). With `Cc1ccc(NC(=O)c2cc(C(C)(C)C)nn2Cc2ccccc2)cc1`, the Potency is 12.6 µM (active). Next, `Cc1ccc(Cl)cc1N1CCN(Cc2nc3c(c(=O)[nH]c(=O)n3C)n2CCc2ccccc2)CC1`: 3.98 µM (active); `COc1ccc(/C=C2\CCc3ccccc3C2=O)cc1CN1CCOCC1`: 15.8 µM (active); `O=C(NC1CCCCC1)N1CCN(c2ccc([N+](=O)[O-])cc2)CC1`: 12.6 µM (active). As to `O=C(CCl)Nc1cccc(Oc2cnccn2)c1`, the Potency was 3.55 µM (active).

As to `O=[N+]([O-])/C=C\c1ccc(N2CCCC2)c(F)c1`, the Potency entry was “inactive”. Next, `CC1CCCN(Cc2c(O)ccc3c(=O)c(-c4nc5ccccc5s4)c(N)oc23)C1` (centres undefined): 0.316 µM (active). Next, `COc1ccc(OC)c(-c2nc(C(=O)NC3CCN(Cc4ccccc4)CC3)cc3c2[nH]c2ccccc23)c1`: 4.47 µM (active). Next, `OCCNC(=S)Nc1ccc(Cl)c(Cl)c1`: 2.24 µM (active). As for `COc1ccc(CCN2CCCn3c2nc2c3c(=O)n(Cc3ccccc3F)c(=O)n2C)cc1OC`, the Potency was 2.24 µM (active). Next, `Cc1ccc(S(=O)(=O)N2CCN(C(=O)c3ccc(Br)o3)CC2)c(C)c1`: 6.31 µM (active); `CC(=O)Nc1nc2ccccc2n1Cc1ccc(C)cc1`: 5.62 µM (active). Next, `COc1cc2c(cc1OC)CN(Cc1cc(=O)oc3c(C)c(C)ccc13)CC2`: 15.8 µM (active); `Cc1cnc(CNC(=O)c2ccc3oc(Cc4ccccc4)nc3c2)[nH]1`: 14.1 µM (active); `O=C(CCC1CCCCC1)NCCN1C2=NC[C@H](Cc3ccccc3)N2C[C@H]1Cc1ccc(O)cc1`: 6.31 µM (active).

As to `COc1ccc(Cl)cc1NC(=O)c1noc(C)c1[N+](=O)[O-]`, the Potency was 12.6 µM (active). Next, `COc1ccc(S(=O)(=O)Nc2cccc(-c3ccc(N4CCCCCC4)nn3)c2)c(OC)c1`: 11.2 µM (active). Next, `CCn1c(=O)n(CC)c2cc(N3CCCC3)c(NC(=O)c3ccc(C)cc3)cc21`: 7.08 µM (active). Next, `Cc1ccc2[nH]c3c(c2c1)CCCC3NC(=O)CCl` (centres undefined): 4.47 µM (active); `CCN(CC)CCNC(=O)c1ccc(NC(=O)c2ccccc2-c2ccc(C(F)(F)F)cc2)cc1`: 11.2 µM (active).

`COc1cc(/C=C2\COC/C(=C\c3cc(OC)c(OC)c(OC)c3)C2=O)cc(OC)c1OC`: the Potency is 2.51 µM (active). For the molecule `CCCCCCCNC(=O)C1(CC2CC(c3ccc(Cl)cc3)=NO2)CCN(C(=O)Cc2ccc(F)cc2)CC1` (centres undefined), the Potency was 7.94 µM (active). Next, `COc1ccc(NC2CCCN(C(=O)CCc3ccncc3)C2)cc1OC` (centres undefined): “inactive”; `COc1ccccc1N(Cc1ccccc1)S(=O)(=O)c1cccc(C(=O)Nc2ccccn2)c1`: 7.08 µM (active); `COc1cccc(/C=C/C(=O)c2ccc(NS(=O)(=O)c3ccc(C)cc3)cc2)c1`: 15.8 µM (active).

Consider `CCCSCCCNC(=O)c1ccccc1NC(=O)C1=CSCCO1`, for which the Potency is 12.6 µM (active). With `CC(C)N1C/C(=C/c2ccsc2)C(=O)/C(=C/c2ccsc2)C1`, the Potency is 5.62 µM (active). Next, `CCOC(=O)CN1C(=O)/C(=C/c2c(F)cccc2Cl)Oc2ccccc21`: 12.6 µM (active); `CCOc1cc(/C=C2\COc3ccccc3C2=O)ccc1OCC(=O)N(C)C`: 12.6 µM (active); `C/C(=N\NC(=O)c1cccc(S(=O)(=O)N2CCOCC2)c1)c1ccc(O)cc1`: 1 µM (active).

Turning to `Cc1sc(NC(=O)c2c(F)cccc2F)nc1-c1ccccc1`, the Potency result is “inactive”.

Take `CCCCC1(c2ccc(F)cc2)NC(=O)N(CC(=O)N2CCN(C(=O)c3ccco3)CC2)C1=O` (centres undefined): the Potency is 12.6 µM (active). Next, `COc1cc2cc(CN(CCc3ccccc3C)C(=S)NCCCN3CCOCC3)c(=O)[nH]c2cc1OC`: 4.47 µM (active); `C=CCNC(=O)c1onc(CSc2cccc(Cl)c2)c1C(=O)O`: “inactive”; `O=S(=O)(c1ccc(Cl)c(Cl)c1)c1snnc1-c1ccccc1`: 7.94 µM (active). Next, `N#Cc1cc(Oc2cccc3cccnc23)c(-n2nnc3ccccc32)cc1C#N`: 5.62 µM (active); `O=C(c1cccs1)N1N=C(c2ccccc2)CC1c1ccccc1O` (centres undefined): 2.82 µM (active); `O=C(C1CCC1)N1CCc2cc(S(=O)(=O)NCc3ccco3)ccc21`: “inactive”. As to `c1ccc(SCc2cn(C[C@H]3CC[C@@H]([C@@H]4CC[C@H](Cn5cc(CSc6ccccc6)nn5)O4)O3)nn2)cc1`, the Potency is 11.2 µM (active). Next, `O=C(C1CCC(=O)N1Cc1ccccc1Cl)N1CCN(c2cccc(Cl)c2)CC1` (centres undefined): 11.2 µM (active); `Cc1ccc(CN(Cc2ccccn2)C(=O)Nc2ccc(C)c(C)c2)cc1`: 15.8 µM (active); `O=C(NCc1cccnc1)c1ccc(NS(=O)(=O)c2ccccc2)cc1`: 7.08 µM (active). Next, `COc1cccc2sc(Nc3nnc(-c4ccccc4Cl)o3)nc12`: “inactive”; `CCC(=O)Nc1cccc(C(=O)/C=C/c2cc(Br)ccc2OC)c1`: 7.94 µM (active); `Cn1cc([N+](=O)[O-])c(C(=O)Nc2nccs2)n1`: “inactive”. Next, `CCOC(=O)c1c(NC(=O)CSc2ccccc2C(=O)O)sc(C)c1C`: “inactive”; `C=CCC1(O)C(=O)N2C(=C1C(=O)OCC)c1ccc3ccccc3c1CC2(C)C` (centres undefined): 10 µM (active). As for `CCc1ccc(OCCNC(=O)c2ccccc2SCc2ccccc2)cc1`, the Potency was 12.6 µM (active). Next, `COc1cccc(CN2CCN(c3nc4nonc4nc3N3CCCCC3)CC2=O)c1`: 1.78 µM (active).

For the molecule `COc1ccc(Cn2c(O)c(C=Nc3ccc(O)cc3)c3ccccc3c2=O)cc1`, the Potency is 7.94 µM (active). Next, `Cc1cccc(Cn2nc(C(C)(C)C)cc2C(=O)Nc2ccc(F)cc2)c1`: 3.55 µM (active). As to `O=C(C1CC1)N1CCc2cc(Br)cc(S(=O)(=O)NCc3ccco3)c21`, the Potency is 11.2 µM (active).

Take `CC(C)n1nc(C(=O)Nc2cccc(S(=O)(=O)NCc3ccco3)c2)c2ccccc2c1=O`: the Potency is 7.94 µM (active).

Turning to `CCCOc1ccccc1/C=C1\SC(N2CCCCC2)=NC1=O`, the Potency is 0.891 µM (active). Next, `O=C(NCCCN1CCCC1)c1ccc2c(c1)N(Cc1ccccc1F)C(=O)c1ccccc1S2=O` (centres undefined): 11.2 µM (active). Next, `COc1ccccc1NC(=O)c1ccc2nc(-c3ccccc3)c(-c3ccccc3)nc2c1`: “inactive”; `CCN(CC)S(=O)(=O)c1ccc(C2=NOC3(C2)N(C)c2ccccc2C3(C)C)cc1` (centres undefined): 12.6 µM (active); `CCOC(=O)CSc1nnc(NC(=O)c2cccc([N+](=O)[O-])c2)s1`: 11.2 µM (active). Next, `CCn1c(/C=C/N(C(C)=O)c2ccccc2)[n+](CC)c2ccc(Cl)cc21`: 1 µM (active); `CCCCNC(=O)c1onc(CSc2cccc3ccccc23)c1C(=O)O`: “inactive”. Consider `CCOC(=O)CCC(=O)Nc1ncnc2c1C(c1ccccc1)c1c(ccc3ccccc13)O2` (centres undefined), for which the Potency was 7.94 µM (active). With `CC1(C)CC(=O)C2=C(C1)OC1=C(C(=O)CC(C)(C)C1)C2c1ccc(O)cc1O`, the Potency was 7.08 µM (active). Next, `Cc1ccc(C2C3=C(CC(C)(C)CC3=O)N=C3c4ccccc4C(=O)C32)cc1` (centres undefined): 7.08 µM (active); `CC(C)C[C@H](NC(=O)c1[nH]cnc1C(=O)Nc1ccc(CNC(=O)OC(C)(C)C)cc1)C(=O)OC(C)(C)C`: 4.47 µM (active).

As to `COc1ccc(CSC2=NCCN2)cc1Br`, the Potency was 12.6 µM (active). Next, `CC(Sc1nc2cc(Cl)ccc2s1)C(=O)Nc1cccc(S(=O)(=O)N2CCOCC2)c1` (centres undefined): 12.6 µM (active); `Cc1cccc(C)c1NC(=O)C(=O)c1cn(C)c2ccccc12`: 15.8 µM (active). Next, `Clc1ccccc1Cn1c(/C=C/c2ccco2)nc2ccccc21`: 11.2 µM (active). Next, `O=C(N/N=C/c1cccn1-c1ccc([N+](=O)[O-])cc1)c1cccnc1`: 11.2 µM (active); `C#Cc1ccc(CN2CCN(CCCc3ccccc3)C(CCO)C2)cc1` (centres undefined): 7.08 µM (active). `Cc1c(Cl)ccc2c(C(=O)O)cc(-c3ccccc3)nc12`: the Potency entry was “inactive”. Next, `O=C(CCNS(=O)(=O)c1cccc2nonc12)NCCc1ccc(Cl)cc1`: 11.2 µM (active); `COc1cc(NC(=O)C2CCN(S(=O)(=O)c3ccc(N4CCCC4=O)cc3)CC2)cc(OC)c1`: 5.01 µM (active). Next, `Brc1ccc2[nH]c3c(c2c1)CCC3`: “inactive”. On to `CC(C)=N/N=C1/NC(=O)C(Cc2ccccc2)S1` (centres undefined), for which the Potency is 7.94 µM (active). For `CC1=Nc2cc(C(=O)N3CCCC3)ccc2Sc2c(C)ccc(C)c21`, the Potency was 3.16 µM (active). Next, `NC(=O)c1ccc(NC(=O)C#Cc2ccccc2)cc1`: 1 µM (active). Next, `COc1ccc(Cl)cc1NC(=O)C(C)NC(c1ccccc1)c1ccccc1` (centres undefined): 5.62 µM (active). Next, `COc1ccc(C(=O)/C=C/c2ccccc2)c(OC)c1`: 7.94 µM (active).

Regarding `CC(=O)N1CCN(S(=O)(=O)c2cccc(C(=O)NCCC3=CCCCC3)c2)CC1`, the Potency was 12.6 µM (active).

Take `Cc1cc(=O)oc2ccc(OCC(=O)N3CCc4ccccc43)cc12`: the Potency is 6.31 µM (active). In the case of `NCCCNc1nc(N)c([N+](=O)[O-])c(NC2CCCCC2)n1`, the Potency was 2.82 µM (active).

`CN(C(=O)COc1coc(CN2CCN(c3ccccc3)CC2)cc1=O)c1ccccc1`: the Potency is 10 µM (active). Next, `CN(CC(=O)Nc1ccc(F)c(Cl)c1)S(=O)(=O)c1ccc2c(c1)n(C)c(=O)c(=O)n2C`: 10 µM (active); `CCOc1ccc(NC(=O)C[n+]2ccc(N(C)C)cc2)cc1`: 0.501 µM (active); `Cc1ccccc1NC1=NCC(c2ccc([N+](=O)[O-])cc2)S1` (centres undefined): 11.2 µM (active). As for `COc1ccc(N(C)S(=O)(=O)c2cccc(C(=O)NCc3ccc(C)cc3)c2)cc1`, the Potency was 14.1 µM (active).

For the origin of these results see PubChem BioAssay AID504848 (National Center for Advancing Translational Sciences (NCATS), 2011).
